MCF10A rerep: inducers of DNA re-replication in MCF 10A breast cells. MCF 10A DNA re-replication, Hoechst nuclear intensity, 48 h. Potency, µM (series often up to 46.1 µM), for the others: top-dose activity, positive = re-replication, actives largely listed as activators. 350,000 tested, 2.9% active; note: % of control where 0% means no effect; nearly all actives have a fitted effect of over 50% in size
AT treatment: potential ataxia-telangiectasia treatments restoring KAP-1 phosphorylation. F2112 A-T fibroblasts, KAP-1 phosphorylation AlphaLISA; neocarzinostatin DNA damage 30 min before lysis. Potency, µM (titrated, usually from 57.5 µM), without a hit: at the top dose activation, most hits filed as activators. 320,000 tested, 0.19% active; note: % of control where 0% means no effect; nearly all actives have a fitted effect of over 45% in size
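ATM-like activity read as KAP-1 phosphorylation via AlphaLISA donor/acceptor antibody pairs after lysis and 6 hr at 25C. Cells were ATM-null patient fibroblasts (F2112, hTERT), dosed 60 min, then exposed to the DSB inducer NCS for 30 min.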
ELG1 genotox: inducers of genotoxicity in HEK293T ELG1-luciferase cells | HEK293T ELG1-luciferase reporter, luminescence, 16 h | Potency, µM (titrated, usually from 46 µM), inactives show at the highest dose activity change, positive = activation, most hits filed as activators | 330,000 tested, 1.3% active | AID 504466; note: % of control where 0% means no effect; nearly all actives have a fitted effect of over 60% in size
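16 hr compound incubation (37 °C, 5% CO2) of HEK293T cells carrying luciferase-tagged ELG1; luciferase then measured by ONE-Glo luminescence after 30 min at RT.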
ELG1 repair inh: inhibitors of ELG1-dependent DNA repair in HEK293T cells. Potency, µM (top dose mostly 46.1 µM), without a hit: at the top dose activity change, negative = inhibition, hits mostly inhibitors. AID 504467. 330,000 tested, 2.3% active. HEK293T ELG1-luciferase reporter, luminescence, 16 h; DNA damage induced by 5-fluorouridine; note: % is set by controls: 0 for no effect and ±100 for the full control effect; nearly all actives have a fitted effect of over 55% in size
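Luminescence from the luciferase reporter, measured 30 min after ONE-Glo reagent at room temperature, was the read-out. Beforehand, 2,000 cells per well were exposed for 16 hr at 37 °C to 5-fluorouridine together with compound or vehicle.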
SW480 rereplic: inducers of DNA re-replication in SW480 colon cancer cells. Potency, µM (titrated, usually from 46.1 µM), for the others: at the top dose re-replication activation, hits mostly activators. AID 624297. SW480 DNA re-replication, Hoechst DNA content imaging, 48 h. 340,000 tested, 1.8% active; note: % of control where 0% means no effect; nearly all actives have a fitted effect of over 55% in size
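DNA re-replication was detected as more nuclei of elevated Hoechst intensity after 48 hr exposure to compound (23 nL pinned per well of 250 cells).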
p53 reactivator: re-activators of mutant p53. H1299 p53-A138V BP100-luciferase reporter, luminescence, 24 h. Potency, µM (titrated, usually from 92.2 µM), without a hit: at the highest dose activity change, positive = activation, actives largely listed as activators. 320,000 tested, 0.063% active. AID 504706; note: % of control where 0% means no effect; nearly all actives have a fitted effect of over 45% in size
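H1299 (p53-null), stable ts p53-A138V + BP100-Luc; 1000 cells/well, Opti-MEM/10% FBS; cpd 4 pt, 1:5; 24 h, 37 deg C, 5% CO2; detection reagent 10 min RT; luminescence.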
The depositor's hits bear a star; ? = inconclusive; · = no result given; [ ] = another dose, or the depositor's remark. Only some compounds are listed: those with a hit (about 7.1% of all), similar ones and a draw of the others. Calls come from the whole dose curve; as a rule, active = well fitted curve in the direction sought with a large enough effect; inconclusive = small, poorly fitted or top-dose-only effect, or another doubt; inactive = no such curve, though single readings can be large; an effect the other way counts as inactive or inconclusive. Potency is the fitted concentration of half-maximal effect.

SMILES	MCF10A rerep	AT treatment	ELG1 genotox	ELG1 repair inh	SW480 rereplic	p53 reactivator
O=C(Oc1ccc(C(=S)N2CCOCC2)cc1Cl)c1ccccc1F	18%	-4%	-1%	?	-21%	3%
Nc1c(N2CCN(c3ccccc3)CC2)c2ccccc2oc1=O	5%	1%	-32%	18µM*	-9%	-4%
O=C(c1ccc(Cl)c(S(=O)(=O)NCc2ccccc2)c1)N1CCN(c2ccccn2)CC1	-7%	-2%	-7%	23µM*	21%	-7%
O=C(Cn1cc(COc2ccc(Br)cc2[N+](=O)[O-])nn1)c1ccc(O)cc1	14%	·	·	·	9.2µM*	·
Cc1ccc(OCc2nc(-c3ccccn3)no2)cc1	-11%	·	3.7µM*	?	-2%	?
O=c1c(/C=N\NS(=O)(=O)c2ccccc2)coc2ccc(Cl)cc12	?	1%	-18%	15µM*	-2%	·
C=CCC[C@H](Cc1ccc(F)cc1)C(=O)OC[C@H](Cc1c[nH]c2ccccc12)NC(=O)[C@@H](CC=C)CC(=O)N[C@H](CO)Cc1ccccc1	?	-4%	-6%	?	4%	5%
Cc1ccc(CN(C(=O)c2ccccc2[N+](=O)[O-])C2CCS(=O)(=O)C2)o1 (configuration not stated)	-4%	8%	2%	?	-22%	2%
COc1cc(NC(=O)c2cccnc2Sc2ccc(Cl)cc2)cc(OC)c1OC	10%	-1%	-4%	8.2µM*	5%	-15%
Cc1ccccc1N=C/C=C1/C=C(c2ccccc2)OC(C)(C)O1	18%	-7%	-7%	13µM*	1%	-7%
CC(=O)c1ccc(NC(=O)c2cnn3ccccc23)cc1	-8%	0%	1.3µM*	?	4%	21%
COc1ccc(NC2CCCN(C(=O)c3ccc4[nH]c(C)c(C)c4c3)C2)cc1 (configuration not stated)	4%	-2%	-2%	?	-8%	-10%
Cc1cc(NC(=O)CN2C(=O)NC3(CCCCC3)C2=O)ccc1N1CCCC1	0%	-5%	2%	7%	0%	-5%
COc1ccc(S(=O)(=O)N2CCc3ccccc32)cc1C(=O)Nc1ccc(C(N)=O)cc1	23µM*	8%	0%	?	6%	-13%
O=C(OCC(=O)N1CCN(S(=O)(=O)c2ccc(Cl)cc2)CC1)C1CC1	-7%	-2%	4%	7%	-2%	-1%
O=C(NCc1ccc(F)cc1)C1CCCN1C(=O)Nc1cccc(F)c1 (configuration not stated)	3%	-6%	0%	8%	-5%	9%
O=C(O)Cc1sc(Nc2ccc(F)cc2)nc1-c1cccs1	21µM*	-18%	29%	?	16%	4%
CCn1c(=O)c(=O)n(CC)c2cc(S(=O)(=O)Nc3cc(C)ccc3C)ccc21	1%	8%	0%	-2%	1%	-9%
CCN(CC)C(=O)CSc1nc2c(sc(=S)n2-c2ccccc2)c(=O)n1Cc1ccco1	?	·	-24%	23µM*	?	-3%
C[C@@]12C(=O)Nc3ccc(Cl)cc3C(=O)N1[C@H]1c3cc(Br)ccc3OC[C@@H]1[C@@H]2c1ccccc1	1%	1%	0%	6%	16µM*	-1%
CC(=C/c1ccccc1)/C=N/NC(=O)c1cccs1	13%	0%	1.8µM*	?	-5%	?
CSc1nsc(SC)c1C(=O)Nc1ccc(C(C)(C)C)cc1	?	13%	0%	18µM*	10%	-2%
CCN(CC(=O)NCc1ccc(Cl)cc1)C(=O)c1cc(OC)cc(OC)c1	-1%	-3%	0%	5%	0%	-3%
COc1ccc(O[C@H]2C=C[C@@H](c3ccccc3)O[C@@H]2COC(=O)CCC(C)=NO[C@@H]2O[C@H](COC(C)=O)[C@@H](OC(C)=O)[C@H](OC(C)=O)[C@H]2OC(C)=O)cc1	5%	4%	0%	?	26%	-5%
COc1cc(-c2nn3c(-c4ccccc4)nnc3s2)cc(OC)c1OC	?	3%	-3%	?	0%	1%
SMILES	MCF10A rerep	AT treatment	ELG1 genotox	ELG1 repair inh	SW480 rereplic	p53 reactivator
Cc1ccc(C)c(OCC(=O)O/N=C(\N)c2cccnc2)c1	20%	-2%	4%	?	1%	0%
Nc1nn(-c2cccc(F)n2)cc1-c1ccc(Cl)cc1	3%	2%	1.2µM*	?	-16%	?
CC1CC(C)CN(C(=O)c2cc3c(=O)n4ccccc4nc3s2)C1 (configuration not stated)	21µM*	3%	9%	?	27%	4%
Cc1cc(N2CCCC2)c(F)cc1/C=C\[N+](=O)[O-]	?	9%	6%	14%	29µM*	5%
Cc1nc(C(=O)N2CCc3c([nH]c4ccccc34)C2c2cc(F)ccc2F)cs1 (configuration not stated)	?	-4%	-4%	0%	14%	7%
COc1cc(/C=C/c2noc(-c3ccccc3O)n2)cc(OC)c1OC	?	-4%	10%	?	-2%	5%
O=C(Cn1cnc2cc([N+](=O)[O-])ccc2c1=O)Nc1cccc(S(=O)(=O)N2CCCCC2)c1	?	·	·	·	-31%	·
Cc1ccc(C)c(N2CCN(C(=O)CCc3nc(-c4ccccc4Br)no3)CC2)c1	?	-2%	1%	11%	-4%	?
COP(=O)(OC)c1nc(-c2cccc3ccccc23)oc1NCc1ccccc1	18µM*	14%	2%	?	13µM*	2%
CC1CCCN(CC(=O)Nc2ccc(S(=O)(=O)N3CCCCC3)cc2)C1 (configuration not stated)	9%	1%	-4%	-12%	?	7%
CNC(=S)N(CCO)Cc1cc2cc3c(cc2[nH]c1=O)OCO3	11%	-20%	2%	0%	7%	-4%
O=C(Cc1ccccc1)c1ccc2c(c1)OCCO2	14%	9%	18µM*	?	-5%	1%
Cc1nc(Cl)cc(N/N=C/c2ccc(O)cc2O)n1	?	-8%	13%	?	22%[1.84 µM]	18%
COc1ccc(NC(=O)COC(=O)C2CC(=O)N(c3ccc(C)cc3)C2)cc1 (configuration not stated)	-6%	6%	?	30%	-8%	-1%
COc1ccc(Cc2noc(-c3ccc([N+](=O)[O-])cc3)n2)cc1OC	-3%	-3%	-5%	18µM*	27%	-4%
CC1CCC(NC(=O)c2ccc(NC(=O)CC3SC(N4CCCC4)=NC3=O)cc2)CC1 (configuration not stated)	1%	-2%	19%	?	-61%	?

Screening data as filed in PubChem.
